The assay deals with Neuropilin-1 (Homo sapiens) (UniProt O14786). The assay is described as follows: NRP-1 b1b2 CendR peptide binding inhibitors, dose response, biochemical, FP and AlphaScreen panel (AID 651650). The note with it: NRP-1 b1b2 / RPARPAR peptide binding, FP or AlphaScreen; run 1, at 100 µM (top of the series).
Neuropilin-1 (Homo sapiens), sequence (O14786 whole entry, looked up): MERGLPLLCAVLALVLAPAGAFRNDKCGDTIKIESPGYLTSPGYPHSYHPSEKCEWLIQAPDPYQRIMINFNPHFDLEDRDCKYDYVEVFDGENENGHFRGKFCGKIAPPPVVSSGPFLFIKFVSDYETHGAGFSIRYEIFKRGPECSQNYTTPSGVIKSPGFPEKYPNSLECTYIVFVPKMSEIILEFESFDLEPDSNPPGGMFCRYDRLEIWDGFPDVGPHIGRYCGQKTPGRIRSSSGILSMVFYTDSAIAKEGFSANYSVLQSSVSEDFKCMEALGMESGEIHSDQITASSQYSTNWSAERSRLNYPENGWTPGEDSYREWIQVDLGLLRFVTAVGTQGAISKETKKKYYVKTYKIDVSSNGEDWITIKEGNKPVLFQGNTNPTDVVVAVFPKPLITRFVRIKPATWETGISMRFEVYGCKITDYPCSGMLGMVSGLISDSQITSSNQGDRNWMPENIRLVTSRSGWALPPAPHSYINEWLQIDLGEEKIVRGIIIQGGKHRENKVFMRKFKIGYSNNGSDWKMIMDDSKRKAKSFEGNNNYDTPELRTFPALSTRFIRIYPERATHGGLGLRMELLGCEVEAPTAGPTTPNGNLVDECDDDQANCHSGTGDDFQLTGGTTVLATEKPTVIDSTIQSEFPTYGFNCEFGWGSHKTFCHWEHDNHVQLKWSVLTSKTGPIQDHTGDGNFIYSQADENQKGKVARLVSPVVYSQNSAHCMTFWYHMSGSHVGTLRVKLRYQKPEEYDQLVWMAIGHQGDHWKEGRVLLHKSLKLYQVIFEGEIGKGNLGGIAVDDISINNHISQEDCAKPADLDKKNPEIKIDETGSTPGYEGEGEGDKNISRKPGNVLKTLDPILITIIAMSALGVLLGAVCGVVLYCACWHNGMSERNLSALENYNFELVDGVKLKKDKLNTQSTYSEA

For `C=CCOc1c(CNc2ncn[nH]2)cccc1OCC`, the inhibition was 33.2%.

As to `O=C(NNc1ncnc2c1cnn2-c1ccc(F)cc1)c1ccco1`, the inhibition came to 25.9%.

`O=c1c2ccccc2nc2n1C(CSc1ccc(F)cc1)CS2` (configuration not stated): the inhibition was 101%.

Take `CCOC(=O)N1CCN(C(=O)c2cc(COc3ccc(OC)cc3Cl)on2)CC1`: the inhibition came out at 37.8%.

Turning to `COc1ccc(C2CC(O)(c3ccccc3)Oc3cc(OC)ccc32)cc1` (configuration not stated), the inhibition was 7.29%.

Consider `COc1ccc(-c2[nH]ncc2CN(C)CCc2c(C)n[nH]c2C)c(F)c1`, for which the inhibition is -14.2%.

For the molecule `Cc1ccccc1-c1cnc(C(O)c2ccc(F)c(F)c2)[nH]1` (configuration not stated), the inhibition came out at 43.1%.

On to `Cn1c(=O)c2[nH]c(COc3ccccc3)nc2n(C)c1=O`, for which the inhibition was 16.6%.

For `CCC(=O)Nc1cc2c3c(c1)CCC(=O)N3CCC2`, the inhibition amounted to 101%.

Turning to `COC(=O)c1ccccc1NC(=O)CSc1nc(C)cc(C)n1`, the inhibition came out at 45.7%.

With `CCC1=C(OC(=O)N(CC)CC)N2C(=O)OC(=NCC(=O)OC)[C@]2(C)[C@H]2C1=CC[C@H]1C(=O)N(CC)C(=O)[C@H]12`, the inhibition was determined as 11.6%.

In the case of `CCCCOc1ccc(C(=O)N/C(=C/C=C/c2ccccc2)C(=O)NCCCO)cc1`, the inhibition came to 10.5%.

For `CCc1ccc(NC(=O)CCn2nc(C)c(S(=O)(=O)N3CCCCC3)c2C)cc1`, the inhibition turned out to be 51.9%.

Take `COc1cccc(OCCNC(=O)Nc2cc(F)c(F)cc2Cl)c1`: the inhibition turned out to be 54.1%.

On to `Cc1ccc(C(=O)Nc2ccccc2-c2ccccc2)cc1S(=O)(=O)Nc1ccccc1`, for which the inhibition came to 32.1%.

On to `O=C(/C=C/c1ccco1)N/C(=C\c1ccccc1)C(=O)NCCc1nc2ccccc2[nH]1`, for which the inhibition stood at 11.8%.

On to `Cc1nn(-c2ccccc2)c(C)c1C(=O)OCC(=O)Nc1ccccc1`, for which the inhibition amounted to 20.2%.

For the origin of these results see PubChem BioAssay AID651650 (Sanford-Burnham Center for Chemical Genomics, 2012).
